Assay results published in the supplement of paper PMC12632987.
In all, about 1,800 sequences were measured (“median log2 fold change of GCK-ALFA target abundance (FLAG IP / Myc IP barcode read proportion)”: median about 0.14, lowest 2% from about -0.84 on). This is one part of a sample in which the lowest values are shown more often than they occur.

T1: TRAF2, Q12933
T1 chain: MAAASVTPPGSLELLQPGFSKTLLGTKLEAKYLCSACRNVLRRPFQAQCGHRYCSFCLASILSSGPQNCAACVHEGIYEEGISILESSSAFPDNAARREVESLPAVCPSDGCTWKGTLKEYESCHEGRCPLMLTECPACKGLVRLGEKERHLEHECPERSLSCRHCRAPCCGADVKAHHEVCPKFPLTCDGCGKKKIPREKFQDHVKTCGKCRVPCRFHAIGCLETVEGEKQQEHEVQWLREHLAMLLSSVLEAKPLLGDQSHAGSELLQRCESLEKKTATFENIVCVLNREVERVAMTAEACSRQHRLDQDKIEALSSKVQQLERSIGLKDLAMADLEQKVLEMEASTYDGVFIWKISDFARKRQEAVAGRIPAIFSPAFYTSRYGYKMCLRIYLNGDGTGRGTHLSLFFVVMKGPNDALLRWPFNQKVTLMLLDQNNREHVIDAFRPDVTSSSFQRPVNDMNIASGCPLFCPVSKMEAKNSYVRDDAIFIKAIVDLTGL

B1: traf2_out_20_3_2058 (protein)
chain: SELDEEIEKKTKELEKKLAELAKLLPPEEAAELAKAWAEVKKAAKEGLEEFLIAVSKLRRLLLELSEEARARGDEKTAKLLEEAAEIAQEIAHLIYKKIE
B2: traf2_out_1_158_906 (protein)
chain: STAVNTLYAVATSIADVYAELAKERGLEKAAALLEKLKEDIKELYEKNKNASLEEFAKKVLELIEEKEKESESLPEEDKALVDIAFRQIKSGVEQVVKLA
B3: traf2_out_16_177_1453 (protein)
chain: ELDRLMDRLVILSELRRAALLAVEGRGDEYREHLARARELAEEAGDEEALALADRIEALIAENTPEAKEELKKLAEELQKEAQKLALEAEKLIKERAKEE
B4: traf2_out_11_169_827 (protein)
chain: EEAEKNRKINDKALELEDKAKKEFKEFVLKLAKEDGLDVEEIKKIFEENKNKSLSAQAAAVIEYFKSKGKEEAAKKVLEKYEELKEKINKEVTAFIKELE
B5: traf2_out_11_155_748 (protein)
chain: EERRKLLQEMNDKITELFDKAREEALKIAEEAAKKHPEHAEEIKKKIEETKGFSYRSFILSMIELFEELGLEEEAKKLKELLEKTQKEANKIVQETEKKL
B6: traf2_out_20_3_2118 (protein)
chain: EELEEELEKELEEALKLLKEAAKLADKKTAKKLEKLAKRLKESRKLSPSDRLVVVSEVRREVRRLRLEAEKKGDKKLAKVLDEAAEELNRAANLLMKIIE
B7: traf2_out_13_95_1130 (protein)
chain: SRETAEKIMEIADEMLDKVLEILKELLKKFEKAGVGVEEIKEAIYLAEHQSINEAIKLLEELAKKYPEFKEELNKAIEEIKKLRREAGKKVAEILKEEKE
B8: traf2_out_11_79_936 (protein)
chain: EEKRQELLKKLEEALKLLKELLEKMKAGTISEEERKEMLDEIERLLQRAAQLALELGLSDTLVEISEAKRHVRLAYSGDLEALEKAIKELEEAIKLVEEA
B9: traf2_out_17_162_1640 (protein)
chain: SPVEEFKERVEKELKELEKRVEELEEKSKKIDEYSKEELSDLIVEASEVKRRARELKQEVLAAKDLIPEEERARILKRLEEIIERAQRIAQKFYDKYLSL
B10: traf2_out_13_95_1160 (protein)
chain: SKELAKKIMEIADEMLDESEKILEELLKIAKEKGKLEKEVQEALDLARYRSINEAIHKLEELAKKYPEFKEEFEKAIKKLKELKREAGKKVAKLIKEEEE
B11: traf2_out_13_95_1154 (protein)
chain: SKELAEKIMEIADKMLDKSKEILKELLEIAKKKGKLEEEVQEALYLAETRSINEAIHKLKELAKKYPEFKEELEKAIKELEELKREAGKEVAKLIKEEKE
B12: traf2_out_13_95_1105 (protein)
chain: SAETAEKIMEVADEMLEKSEKLLEELLKIAKEKGKLVEEVQEALDLARYRSINEAIHKLKELAKKYPEFKEEFEATIKELEELKREAGRKVAEILKEEKE
B13: traf2_out_17_162_1603 (protein)
chain: SSLEKKKEELLKKKEELKEELKRLTEKLKNIEKLSKEELSDLLVEASEKKREALEALEKIEELKDELDPEEYEKLSTEFEELAEEFQRIANKFYKELEKK
B14: traf2_out_6_156_2407 (protein)
chain: MVEEIFEEAMKEIKELIKKLSEASEEKKISYISKIAGTFYRALQRLREAGASVEELEEFIKRMMEKIKEWLDEEGLPEDIKNLILSSLKAVGDVALEEAK
B15: traf2_out_17_162_1641 (protein)
chain: SAAEELRKRLLEELERLEKELKELEEKSKKIDEYTKEELSDLIVEASEARRRARELIEEVDRNRSLLDPEEYEELKKRLEEIAERLNRIAQKFYDKYLEL
B16: traf2_out_17_162_1479 (protein)
chain: MSIEEKVERLERELEELEEEARRLREELERLEEKSKEEITDLLVEVSEARRRALELAEEFEELAPEIGEEKARELADRAREIAEELQRIANEIYKELEKK
B17: traf2_out_17_60_1760 (protein)
chain: GPEERKKELAEEARRKIEEARRLVEEVRKKLEAGTLTADEAMDYLVELSEKRRELRRLAEELRAEGPEFEPLIEELERAIEEVERTMNEVGKELERLLAA
B18: traf2_out_6_3_2512 (protein)
chain: EEEEERKRNEEALEEAAEMSLETIKIAAETTLKELEKAVEDPNATETDFLAYKSSLNLLLEIMKKHAEKHPEEKEEAEKFIEEMKKKLEELEKEWKKKRA
B19: traf2_out_20_3_2213 (protein)
chain: DELVAAVREQLAKIRELLEQARPRLAPEDYARLNALLARAEEALETDPSDALVALSELRRALLELAERARAAGDEELAKLLEEAAEAANKAANLVMQLLE

Target: T1, TRAF2, Q12933
Assay: median log2 fold change of GCK-ALFA target abundance (FLAG IP / Myc IP barcode read proportion) (log2 ratio); each designed protein is fused to an ALFA-tag nanobody in HEK293 cells to bring the named protein to FLAG-tagged glucokinase (GCK); Myc marks an untargeted standard; higher = target protein stabilised (more abundant)
Conditions: target protein: 3xFLAG-MCP-GCK-ALFA reporter; HEK293 landing pad (RPLP)
How it was run: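 An ALFA-nanobody-fused binder library was recombined into HEK293 landing-pad cells and induced with 2 μg mL^−1 doxycycline. Cells were transfected with a plasmid expressing a FLAG-tagged target and a Myc-tagged standard. After 48 h, lysates underwent anti-FLAG and anti-Myc immunoprecipitation, and circular RNA barcodes were reverse transcribed, amplified and sequenced. Target abundance is the per-binder median log2 ratio of FLAG to Myc barcode read proportions. Barcodes needed ≥10^−7 proportion in both replicates, binders ≥3 barcodes per replicate, and a 10^−6 pseudocount was added; the two replicates were pooled.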

| Binder | median log2 fold change |
| --- | --- |
| B1 | 0.144 |
| B2 | 0.0998 |
| B3 | -0.267 |
| B4 | -0.542 |
| B5 | 0.302 |
| B6 | 0.107 |
| B7 | -0.433 |
| B8 | 0.397 |
| B9 | 0.0147 |
| B10 | -1.21 |
| B11 | -0.148 |
| B12 | -0.477 |
| B13 | 0.253 |
| B14 | 0.175 |
| B15 | 0.177 |
| B16 | 0.0731 |
| B17 | 0.112 |
| B18 | 0.417 |
| B19 | 0.129 |
